37 molecules from PubChem BioAssay (NCATS) can be followed below.

Results filed as inconclusive are left out. The source made the active and inactive calls. Calls follow the shape of the dose curve; as a rule, active = well fitted cell-killing curve with a large enough effect; inconclusive = small, poorly fitted or top-dose-only effect, or effect the other way; inactive = flat fitted curve, though single readings scatter.
% is scaled to controls: 0 for no effect and ±100 for the full control effect.

The subject of the first test is Es-2. The experiment in a line: Primary qHTS to identify gynecologic anti-cancer compounds using libraries of approved drugs and bioactive compounds (AID 1345084). Also: nearly all actives have a fitted effect of over 55% in size. The settings on record: Gynecologic cancer cell panel viability, ATPlite luminescence, 48 h; series mostly up to 57.5 µM; activity change, negative = cytotoxicity: at the top concentration. The method in brief:
(§1)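 ATP-based viability (ATPlite), 1,000 cells/well, 16 h pre-incubation, 48 h compound at 37 C, 5% CO2, 15 min RT before read.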
A general note: In qHTS, concentration-response curves come from the screen itself.
As to `O=C(NCCCCN1CCN(c2cccc(Cl)c2Cl)CC1)c1cc2ccccc2s1`, the “activity change, negative = cytotoxicity” value was -0.293% (inactive).
The same measure, in the same setting: with `C/C=C/[C@@H]1C=C[C@@H]2C[C@H](C)CC[C@H]2[C@]1(C)/C(O)=C1/C(=O)[C@@H](CO)N(C)C1=O` the figure was 2.49% [at 38.5 µM] (inactive); with `N#CC(CCCN1CCN(/N=C/c2cccnc2)CC1)(c1ccccc1)c1ccccc1`, 6.38% (inactive).
For `CCc1cc2c(cc1CC)CC(NCC(O)c1ccc(O)c3[nH]c(=O)ccc13)C2` (centres undefined), the “activity change, negative = cytotoxicity” value was 1.18% (inactive).
Consider `CC(=O)OC1C(OC(=O)c2ccccc2)C2C(=C(C)CCC2(C)C)C23CCC(C)(C2)C(=O)CC13` (centres undefined), for which the “activity change, negative = cytotoxicity” value was -13.8% [at 25.3 µM] (inactive).
On the same count and under the same terms, with `CCCc1cc(C)n(C)c(=O)c1CN(C)C(=O)c1cc(-c2ccc(N3CCN(C(C)C)CC3)nc2)cc2c1cnn2C(C)C` the figure was -2.35% (inactive); with `COC(=O)c1cc(Br)cnc1N1CCC(NC2CCCCC2)C(O)C1` (centres undefined), -6.86% (inactive); with `Cc1ccc(C2(C(=O)N3CCC(n4nc(-c5ccccc5)oc4=O)CC3)CC2)cc1`, 2.86% (inactive).
Turning to `Cc1c(C2=CCN(C(=O)N(C)C(C)C)CC2)nnn1-c1cccnc1F`, the “activity change, negative = cytotoxicity” value is 12.1% (inactive).
On to `NC(N)=NC(=O)c1cnn(-c2cccc3ncccc23)c1C1CC1`, for which the “activity change, negative = cytotoxicity” value was -1.21% (inactive).
For `CC1(C)OC[C@H](NC(=O)Nc2ccc(Br)cc2Br)[C@H](c2ccccc2)O1`, the “activity change, negative = cytotoxicity” value is 9.16% (inactive).
For `O=C(Nc1ccccc1)c1ccc(Nc2nnc(-c3ccc(O)cc3)c3ccccc23)cc1`, the “activity change, negative = cytotoxicity” value is -1.57% (inactive).
Take `CCCc1ccc(OCC(=O)N(Cc2nc(-c3cccnc3)no2)C(C)C)cc1`: the “activity change, negative = cytotoxicity” value is -2.25% (inactive).
On the same count and under the same terms, for `C/C(=C/C=C\C=C\Cc1cnco1)[C@@H](O)C(C)(C)C(N)=O` the value was 2.95% (inactive); for `CCC(C)CNCC(=O)N1CCC2SC=CC2C1COc1cccc(C)c1` (centres undefined), 1.52% (inactive); for `CNC(=O)c1cc(Oc2ccc(NC(=O)c3cccc(C(F)(F)F)c3)cc2)ccn1`, -22% (inactive).
Still for that read-out and setting: with `CC(F)(F)CN1CCOc2c(nn(-c3ccccc3Cl)c2-c2ccc(Cl)cc2)C1=O` the figure was -2.24% (inactive); with `COc1cc(CN(CCN)C(=O)c2cccs2)ccc1OCc1ccccc1`, -14.6% (inactive).
On the same count and under the same terms, for `O=C1c2ccc(Nc3ccc(F)cc3F)cc2CCc2ccc(OCC(O)CO)cc21` (centres undefined) the value was 1.4% (inactive).
For `CCC(C)CNCC(=O)N1CCc2sccc2C1COc1cccc(C)c1` (centres undefined), the “activity change, negative = cytotoxicity” value is 1.09% (inactive).
Still for that read-out and setting: with `COc1cc(C(C)C)c(Oc2cnc(N)nc2N)cc1I` the figure was -6.21% (inactive).
For the molecule `Cc1cc(C)cc(-c2cnc3cc(Cl)c(-c4cccc(O)c4)cc3c2OCCCN)c1`, the “activity change, negative = cytotoxicity” value is -15.3% (inactive).
With `C=CC(C)(O)CC/C=C(\C)C(=O)OC1C(O)C(CO)OC(OC(=O)C23CCC(C)(C)CC2C2=CCC4C5(C)CCC(OC6OC(COC7OCC(OC(C)=O)C(O)C7OC7OC(COC(C)=O)C(O)C(O)C7OC(C)=O)C(O)C(O)C6OC6OCC(O)C(O)C6O)C(C)(C)C5CCC4(C)C2(C)C(O)C3O)C1OC1OCC(OC2OCC(O)C(OC3OCC(O)C(O)C3O)C2O)C(O)C1O` (centres undefined), the activity change, negative = cytotoxicity was -2.99% [at 6.55 µM] (inactive).
Still for that read-out and setting: for `CCc1cccc(CC)c1-n1c(C=C(C)C)c(C(=O)N2CCNCC2)cc(-c2nc(-c3ccc(C(F)(F)F)cc3)cs2)c1=O` the value was -2.19% [at 25.3 µM] (inactive).
On the same count and under the same terms, with `Cc1nc(Nc2ccc(F)cc2)nc(N2CCc3ccccc3C2C)c1C` (centres undefined) the figure was -2.8% (inactive); with `CCCn1ncc(CN2CCCC(C(=O)c3cccc(OC(C)C)c3)C2)c1C` (centres undefined), -0.277% (inactive).
Same read-out and setting: with `Cc1ccc(N2CCN(CCC3NC(=O)c4ccccc43)CC2)cc1C` (centres undefined) the figure was 21.9% (inactive); with `COc1ccc(S(=O)(=O)Nc2c(C)cc(C)cc2C)cc1`, -0.795% (inactive); with `O=C(NS(=O)(=O)c1ccc(Br)s1)c1ccc(Cl)cc1Cl`, 9.23% (inactive).
Turning to `CC1(C)CC[C@]2(C(=O)O)CC[C@]3(C)C(=CCC4[C@@]5(C)C[C@@H](O)[C@H](O)[C@@](C)(CO)C5CC[C@]43C)[C@@H]2[C@@H]1O` (some centres undefined), the “activity change, negative = cytotoxicity” value is 5.88% [at 25.3 µM] (inactive).
In the case of `CC1(C)CCC(C)(C)c2cc(C#Cc3ccc(C(=O)O)cc3)ccc21`, the “activity change, negative = cytotoxicity” value was -0.0351% (inactive).
`Cc1nc2c(C(F)(F)F)cccc2nc1-c1ccc(-c2cccc(S(C)(=O)=O)c2)cc1`: the “activity change, negative = cytotoxicity” value was 3.49% (inactive).
For `CC(C)C[C@@H](C(=O)N[C@@H](Cc1ccc(OCc2ccccc2)cc1)C(=O)NC(C)(C)C)N(C)Cc1ccc(C(C)(C)C)cc1`, the “activity change, negative = cytotoxicity” value is 0.222% (inactive).
Same read-out and setting: with `CC1=C(C(=O)OC2CCCCC2)C(c2ccc([N+](=O)[O-])cc2)C2=C(CC(C)(C)CC2=O)N1` (centres undefined) the figure was 4.21% (inactive).

The subject of another test is HeLa. The test is described as above. The settings on record: Gynecologic cancer cell panel viability, ATPlite luminescence, 48 h; series mostly up to 57.5 µM; activity change, negative = cytotoxicity: at the top concentration. The method in brief:
as §1
With `O=C(NCCCCN1CCN(c2cccc(Cl)c2Cl)CC1)c1cc2ccccc2s1`, the “activity change, negative = cytotoxicity” value is 10.2% (inactive).
Same read-out and setting: for `C/C=C/[C@@H]1C=C[C@@H]2C[C@H](C)CC[C@H]2[C@]1(C)/C(O)=C1/C(=O)[C@@H](CO)N(C)C1=O` the value was -3.6% [at 38.5 µM] (inactive).
In the case of `CNc1nc(NCc2ccc(NS(C)(=O)=O)cc2Cl)cc(-c2ccccn2)n1`, the “activity change, negative = cytotoxicity” value was -2.71% (inactive).
Still for that read-out and setting: for `N#CC(CCCN1CCN(/N=C/c2cccnc2)CC1)(c1ccccc1)c1ccccc1` the value was 3.85% (inactive); for `CCc1cc2c(cc1CC)CC(NCC(O)c1ccc(O)c3[nH]c(=O)ccc13)C2` (centres undefined), 16.7% (inactive); for `CC(=O)OC1C(OC(=O)c2ccccc2)C2C(=C(C)CCC2(C)C)C23CCC(C)(C2)C(=O)CC13` (centres undefined), -11.4% [at 25.3 µM] (inactive).
Still for that read-out and setting: for `COC(=O)c1cc(Br)cnc1N1CCC(NC2CCCCC2)C(O)C1` (centres undefined) the value was -1.17% (inactive).
Regarding `Cc1ccc(C2(C(=O)N3CCC(n4nc(-c5ccccc5)oc4=O)CC3)CC2)cc1`, the “activity change, negative = cytotoxicity” value is 0.714% (inactive).
On the same count and under the same terms, for `NC(N)=NC(=O)c1cnn(-c2cccc3ncccc23)c1C1CC1` the value was -18.5% (inactive); for `CC1(C)OC[C@H](NC(=O)Nc2ccc(Br)cc2Br)[C@H](c2ccccc2)O1`, -0.594% (inactive).
Take `O=C(Nc1ccccc1)c1ccc(Nc2nnc(-c3ccc(O)cc3)c3ccccc23)cc1`: the “activity change, negative = cytotoxicity” value was -8.15% (inactive).
Still for that read-out and setting: with `CCCc1ccc(OCC(=O)N(Cc2nc(-c3cccnc3)no2)C(C)C)cc1` the figure was -17.7% (inactive); with `C/C(=C/C=C\C=C\Cc1cnco1)[C@@H](O)C(C)(C)C(N)=O`, 2.5% (inactive).
Take `CCC(C)CNCC(=O)N1CCC2SC=CC2C1COc1cccc(C)c1` (centres undefined): the “activity change, negative = cytotoxicity” value is 2.5% (inactive).
Same read-out and setting: with `CNC(=O)c1cc(Oc2ccc(NC(=O)c3cccc(C(F)(F)F)c3)cc2)ccn1` the figure was -4.8% (inactive).
Same read-out and setting: for `CC(F)(F)CN1CCOc2c(nn(-c3ccccc3Cl)c2-c2ccc(Cl)cc2)C1=O` the value was 1.05% (inactive); for `COc1cc(CN(CCN)C(=O)c2cccs2)ccc1OCc1ccccc1`, -3.34% (inactive); for `O=C1c2ccc(Nc3ccc(F)cc3F)cc2CCc2ccc(OCC(O)CO)cc21` (centres undefined), 1.14% (inactive).
As for `O=S(=O)(c1ccccc1)N(CC(F)(F)F)c1ccc(C(O)(C(F)(F)F)C(F)(F)F)cc1`, the “activity change, negative = cytotoxicity” value is -1.1% (inactive).
The same measure, in the same setting: for `CCC(C)CNCC(=O)N1CCc2sccc2C1COc1cccc(C)c1` (centres undefined) the value was 7.07% (inactive).
Still for that read-out and setting: for `COc1cc(C(C)C)c(Oc2cnc(N)nc2N)cc1I` the value was -19.1% (inactive).
With `Cc1cc(C)cc(-c2cnc3cc(Cl)c(-c4cccc(O)c4)cc3c2OCCCN)c1`, the “activity change, negative = cytotoxicity” value was 5.43% (inactive).
The same measure, in the same setting: with `C=CC(C)(O)CC/C=C(\C)C(=O)OC1C(O)C(CO)OC(OC(=O)C23CCC(C)(C)CC2C2=CCC4C5(C)CCC(OC6OC(COC7OCC(OC(C)=O)C(O)C7OC7OC(COC(C)=O)C(O)C(O)C7OC(C)=O)C(O)C(O)C6OC6OCC(O)C(O)C6O)C(C)(C)C5CCC4(C)C2(C)C(O)C3O)C1OC1OCC(OC2OCC(O)C(OC3OCC(O)C(O)C3O)C2O)C(O)C1O` (centres undefined) the figure was -14% [at 6.55 µM] (inactive); with `CCc1cccc(CC)c1-n1c(C=C(C)C)c(C(=O)N2CCNCC2)cc(-c2nc(-c3ccc(C(F)(F)F)cc3)cs2)c1=O`, 11.8% [at 25.3 µM] (inactive).
Turning to `Cc1nc(Nc2ccc(F)cc2)nc(N2CCc3ccccc3C2C)c1C` (centres undefined), the “activity change, negative = cytotoxicity” value was -2.02% (inactive).
Same read-out and setting: with `CCCn1ncc(CN2CCCC(C(=O)c3cccc(OC(C)C)c3)C2)c1C` (centres undefined) the figure was -1.02% (inactive); with `Cc1ccc(N2CCN(CCC3NC(=O)c4ccccc43)CC2)cc1C` (centres undefined), 3.59% (inactive); with `COc1ccc(S(=O)(=O)Nc2c(C)cc(C)cc2C)cc1`, -8.99% (inactive).
The same measure, in the same setting: for `O=C(NS(=O)(=O)c1ccc(Br)s1)c1ccc(Cl)cc1Cl` the value was 12.1% (inactive).
For the molecule `CC1(C)CC[C@]2(C(=O)O)CC[C@]3(C)C(=CCC4[C@@]5(C)C[C@@H](O)[C@H](O)[C@@](C)(CO)C5CC[C@]43C)[C@@H]2[C@@H]1O` (some centres undefined), the “activity change, negative = cytotoxicity” value is 0.94% [at 25.3 µM] (inactive).
The same measure, in the same setting: for `CC1(C)CCC(C)(C)c2cc(C#Cc3ccc(C(=O)O)cc3)ccc21` the value was -0.66% (inactive).
Still for that read-out and setting: with `Cc1nc2c(C(F)(F)F)cccc2nc1-c1ccc(-c2cccc(S(C)(=O)=O)c2)cc1` the figure was 0.901% (inactive).
Turning to `CC(C)C[C@@H](C(=O)N[C@@H](Cc1ccc(OCc2ccccc2)cc1)C(=O)NC(C)(C)C)N(C)Cc1ccc(C(C)(C)C)cc1`, the “activity change, negative = cytotoxicity” value was -2.26% (inactive).
The same measure, in the same setting: for `CC1=C(C(=O)OC2CCCCC2)C(c2ccc([N+](=O)[O-])cc2)C2=C(CC(C)(C)CC2=O)N1` (centres undefined) the value was -28.4% (inactive).
The same measure, in the same setting: for `C[C@@H]1O[C@@H](O[C@H]2[C@H](OC(=O)[C@]34CCC(C)(C)C[C@H]3C3=CCC5[C@@]6(C)C[C@H](O)[C@H](O[C@@H]7O[C@H](C(=O)O)[C@@H](O)[C@H](O)[C@H]7O)[C@@](C)(CO)C6[C@H](O)C[C@@]5(C)[C@]3(C)C[C@H]4O)O[C@@H](CO)[C@@H]2O)[C@H](O)[C@H](O)[C@H]1O[C@@H]1OC[C@@H](O)[C@H](O[C@H]2OC[C@](O)(CO)[C@H]2O)[C@H]1O` (some centres undefined) the value was -1.36% [at 6.55 µM] (inactive).
